According to the supplement of paper PMC3334620:
Whole data set: some 33,000 sequences, median “E-score (-0.5 to 0.5)” near -0.01, cut for the highest 2% near 0.26. Only a selection was taken, and the highest values are over-represented in it overall.

These sequences were tested against Ste12 (UniProt P13574) (assay: PBM E-score (8-mer binding enrichment) (E-score (-0.5 to 0.5)); higher = stronger / more preferred TF binding). Conditions: protein concentration: 200 nM; construct: GST-DNA-binding domain.
Procedure: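 Universal 'all 10-mer' protein binding microarrays (Agilent AMADID 015681) probed with GST-tagged S. cerevisiae TFs (full-length or DBD) made by in vitro transcription/translation (PURExpress), about 100-200 nM. Bound TF was detected with fluorescent anti-GST. Each ungapped 8-mer (which stands for itself and its reverse complement) is scored by the PBM enrichment score (E-score), a modified Wilcoxon-Mann-Whitney statistic from -0.5 to +0.5, computed with the Universal PBM Analysis Suite. Scale: above 0.35 generally sequence-specific binding.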

Chain of UniProt P13574 (P13574 whole entry, the tested form may be a part): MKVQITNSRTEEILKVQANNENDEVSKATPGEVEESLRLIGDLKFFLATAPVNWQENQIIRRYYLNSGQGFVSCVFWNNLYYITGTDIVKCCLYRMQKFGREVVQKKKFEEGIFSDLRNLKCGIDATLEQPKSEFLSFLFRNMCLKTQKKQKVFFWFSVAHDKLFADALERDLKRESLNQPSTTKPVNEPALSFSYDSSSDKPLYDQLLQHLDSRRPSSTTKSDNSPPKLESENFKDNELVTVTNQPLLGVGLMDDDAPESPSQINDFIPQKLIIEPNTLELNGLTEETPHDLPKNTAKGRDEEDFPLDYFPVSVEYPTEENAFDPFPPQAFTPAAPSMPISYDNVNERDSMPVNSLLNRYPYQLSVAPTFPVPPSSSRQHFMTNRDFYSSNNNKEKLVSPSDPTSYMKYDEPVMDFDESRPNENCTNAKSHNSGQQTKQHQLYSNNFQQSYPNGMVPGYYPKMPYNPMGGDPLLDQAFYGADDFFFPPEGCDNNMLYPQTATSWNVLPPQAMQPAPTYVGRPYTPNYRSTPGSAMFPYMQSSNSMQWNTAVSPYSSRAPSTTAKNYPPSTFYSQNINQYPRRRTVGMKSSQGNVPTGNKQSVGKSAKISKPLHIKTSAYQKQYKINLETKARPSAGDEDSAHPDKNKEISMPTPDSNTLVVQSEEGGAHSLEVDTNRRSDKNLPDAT

Sequence	PBM E-score
CAACGATA	0.0594
GTATCAAA	0.293
AGCGACTA	-0.043
AGAAACAC	0.121
CTAAAAAG	0.218
GCCCTCAA	-0.23
ACTTGAAT	0.0108
CTATTAAA	0.219
GCGCGCGC	0.353
ACCATAAA	0.278
CGGTGGGA	0.033
CATGAAAG	-0.00226
CAGAGCAC	0.0445
CTGTAAAA	0.219
ATCCTCAA	0.00575
ATCAAAAG	0.0655
ATTAATCG	0.273
AACGTCCG	-0.102
AACACTTC	0.135
CACTTATG	0.00871
CGAGGGGA	0.0767
AACTTTGC	-0.0155
ATTGTTTA	0.0651
GGTTTCCA	-0.0565
GAAACGGA	0.343
GCTGAAGC	-0.0602

Sequence	PBM E-score
CGGATGAA	0.268
ACAATTAA	0.292
AACACTCG	0.0544
AGCGTTTA	-0.122
TATGGGAA	0.0435
ACAAAGCA	0.29
ATCGAAAA	0.125
CTTTATTA	0.112
TGTTATAA	0.283
ACTGGGCC	-0.244
CTTTTACC	0.0888
TTATCGAA	0.196
CTATCAAA	0.186
CTAACGAA	0.11
TTAAACAA	0.123
GCCGAACC	0.0313
ACTACCTA	-0.242
TAAATTGA	0.288
TAAATAAA	0.228
CATAATAA	0.136
CTTGTTTC	0.375
CACCCAAC	-0.0687
CCCCGCCA	0.38
ATTTTACC	0.277
AGATAAAA	0.245
CCAAAACG	0.254

Sequence	PBM E-score
ATGGTTTC	0.28
ACCCACCA	0.0136
ATAAATAA	0.266
GCAATCCC	0.0206
ATATTTAA	0.347
TTAAAGAA	0.251
AGAGCCCC	-0.201
AGAACATC	-0.0976
AATTTTAG	0.105
AAACGATA	0.279
GTCCGAAA	0.211
CTGAAAGA	0.00814
TGGTGCAA	-0.18
AAACAAAG	0.233
TCAAGGCA	-0.169
GTTTCGAA	0.325
ATGTGCTG	0.133
ATCTTATA	0.0647
TATATGAA	0.17
ACGCGCGC	0.122
GCTTATCC	0.0792
ACTGTTTA	0.165
ATAACGAA	0.0476
GTTTCAGA	0.484
CGCCGGCG	0.275
ACCTAACG	-0.137

Sequence	PBM E-score
CGACCTTA	0.111
CATTTAAA	0.277
AGTTAAAA	0.286
AACCCGCC	0.0991
CCCATAGA	-0.143
ACTCCTAA	-0.0995
GGGGTGAA	0.0185
CCTGAAAA	0.0508
GCCGCAGC	0.00254
AAACGATT	0.165
GCACTCCA	-0.161
CTGAAATC	-0.0192
CTGAATCC	0.0117
ACTCTGAA	0.177
CCCACCCG	0.358
AGGGCTTC	-0.0834
CAAACGCA	-0.133
TGACATAA	0.268
ACGGGTAC	-0.139
GAGGTAAA	0.334
AGGTTTTC	0.241
CTCCCCGC	0.386
AGAAACAA	0.26
ATAGACGC	0.0365
AGGAGCGC	-0.0491
TATAATAA	0.141

Sequence	PBM E-score
GTTTCACA	0.447
ATCTGAAC	-0.0162
GATAAATA	0.215
CACTTCGC	0.0953
CGAGGTAG	-0.219
CTTAATAA	0.232
AAACGTGA	0.312
AGTGGAAA	-0.0995
GGCCCCAC	-0.181
CCGCGCGA	0.169
GTTCAAAA	0.107
CTCACCAC	-0.168
AAAAAAAT	0.337
CTGAGAAC	0.0658
AAGTAACA	0.291
CAACAGCC	-0.0347
CCTGTTTC	0.32
AAAACATG	0.324
CAATCGAA	-0.021
CGAAGAAA	0.195
TATAAATA	0.228
CCGAAACC	0.142
TAAGCCAA	0.00854
CATTTAAC	0.212
GTGTAAAA	0.15
CGTTTTAG	0.215

Sequence	PBM E-score
CCTAGAAA	0.144
ATAGATCG	0.0199
GCTTATTA	0.0471
AAAAAACC	0.234
AGCGACAC	0.0304
ATTATTTA	0.281
GAGCTCCC	-0.0992
CCGCGCGC	0.24
TCAAAACA	0.209
CAAAAGTG	0.00054
CGCCTCTA	-0.0334
ATAAAGCC	0.00222
CTGTTTGC	-0.0149
ACGTTTGG	0.127
CAGGCAAA	0.0381
AGTTACAA	0.157
AAACGCTA	0.112
ATTTGTAA	0.288
CGCGCGGC	0.306
TCTGAAAA	0.12
ATTTGAGA	0.126
GCCTATTA	0.0234
CTGTGTCA	0.0491
GGATAAAC	0.135
CTTTAGCC	-0.029
CCGAATTC	-0.00494

Sequence	PBM E-score
CCATTTCG	-0.219
ACCTCCAC	-0.0491
GTCCACCA	-0.342
CGGTTTAA	0.00247
CAAAAATG	0.182
AATTAATG	0.232
GCACATCA	-0.00042
GAGATCTC	-0.14
TAATGAGA	0.168
ATCAAACC	0.217
AGTTTCAG	0.464
CACGCGTG	0.221
GCATTAAA	0.111
AAAAACCC	0.0736
CAAACGGA	0.0164
CGTGCGTA	-0.0557
CTGAAACC	0.47
ACAAGTTC	-0.00961
CCAGGCTC	-0.124
CAATTCTC	0.00128
